Source: PubChem BioAssay AID371 (SRMLSC, 2006)
Out of some 3,300 compounds screened, about 280 (8.5%) were called active.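 Rule for the calls: active = mean growth inhibition over the two runs of 50% or more; inactive = mean growth inhibition under 50%.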 The entries come from a sample that favours actives as a whole.

Experiment: A549 NSCLC cell proliferation inhibitors – ATP luminescence, human non-small cell lung line, primary screen (AID 371);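 note: compound exposure lasted 72 h before the ATP read; 0% = untreated cell signal and 100% = no luminescence left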
Conditions: at 10 µM, stronger effect = higher value

Growth inhibition, inactive:
COC(=O)c1sc(NC(=O)c2oc3ccccc3c2C)nc1C 33.4%
COc1ccc2c(c1OC)C(=O)OC2C1c2c(cc3c(c2OC)OCO3)CCN1C (configuration not stated) 23.2%
CCOC(=O)c1cc2c(=O)n3cccc(C)c3nc2n(CCc2ccccc2)c1=N 16.5%
CC1(C)CNC(=O)c2sc(N3CCOCC3)nc2C1 21.1%
CCCCCn1c2nc3ccccc3nc2c2c(=O)n(CC(C)C)cnc21 -1.51%
CC1(C)Cc2c(C#N)c(NCC3CCCO3)nc(-c3ccco3)c2CO1 (configuration not stated) 11%
O=C(Nc1ccc(Cl)cn1)C1CCCN1S(=O)(=O)c1ccccc1 (configuration not stated) -16.6%
CCN(CC)c1nc(N2CCOCC2)c(C#N)c2c1CN(C)CC2 11.1%
O=C(O)CCCc1ccccc1 -1.26%
Cn1c(=O)c2c(nc(NCc3ccc4c(c3)OCO4)n2Cc2ccccc2F)n(C)c1=O 43.4%
COc1ccc(/C(O)=C2/C(=O)C(=O)N(CCCN(C)C)C2c2ccc(C)o2)cc1Cl (configuration not stated) 1.2%
CCOc1ccc(S(=O)(=O)N(C)C)cc1-c1nc2c(C(C)(C)C)nn(C)c2c(=O)[nH]1 -2.28%
O=C(NCCc1ccccc1)/C(=N\O)c1ccccc1 10.9%
O=C(Oc1ccccc1N1C(=O)CCC1=O)c1ccco1 6.54%
CCc1[nH]c(=O)c(C#N)c2c1CCCC2 2.12%
Cc1nc(NS(=O)(=O)c2ccccc2)sc1NC(=O)OC(C)C 3.58%
Nc1c(C(=O)NCC2CCCO2)c2nc3ccccc3nc2n1/N=C/c1ccncc1 (configuration not stated) 2.51%
Cc1ccc(-c2nn(CCC(=O)NCC3CCCO3)c(=O)c3ccccc23)cc1 (configuration not stated) 17.4%
COc1ccccc1C1CC(c2ccc(Cl)cc2)Nc2nc(N)nn21 (configuration not stated) 8.72%
CCCC(=O)Nn1cnc2c(c1=O)C1(CCCC1)Cc1ccccc1-2 5.85%
CCN1CCN(c2nc3c(C)cccn3c(=O)c2/C=C(\C#N)S(=O)(=O)c2ccc(C)cc2)CC1 1.14%
O=C(NCCN1CCOCC1)c1cc2n(n1)C(C(F)(F)F)CC(c1ccc(F)cc1)N2 (configuration not stated) 2.7%
c1ccc(-n2ncc3c(NCC4CCCO4)ncnc32)cc1 (configuration not stated) 33.8%
CC(C)OC(=O)[C@H]1[C@H](c2ccc(Cl)cc2)[C@@](C#N)(C(N)=O)[C@@H]2C=CC(C(N)=O)=CN21 6.9%
CCCSc1nnc(NC(=O)Nc2ccccc2)s1 45.3%
CC1(C)Cc2ccccc2-c2c1c(=O)n(-c1ccccc1)c1nnnn21 3.31%
Cc1nn(C)cc1/C=N/n1nnnc1N 3.1%
CC(C)c1nc2n[nH]c(N)c2c2c1CCC2 -2.18%
Cc1cc(Cl)ccc1OCC(=O)OC(C)C(=O)N(C)C (configuration not stated) -0.96%
Cc1ccc(-c2ccccc2NC(=O)C2C3C=CC(C3)C2C(=O)O)o1 (configuration not stated) 1.09%
O=C1OC(N2CCN(C/C=C/c3ccccc3)CC2)c2ccccc21 (configuration not stated) 7.88%
COc1ccc(C(CC(=O)N2CCOCC2)C(C)C)cc1 (configuration not stated) -4.83%
Cc1cc(N2C(=O)C(=O)/C(=C(/O)c3ccc(F)cc3)C2c2ccc(F)cc2)no1 (configuration not stated) 9.16%
CCCSc1nc(O)c(C2OC(=O)c3c2ccc(OC)c3OC)c(=O)n1C (configuration not stated) 3.43%
CCOC(=O)CNC(=O)CNC(=O)c1ccc(OC)cc1 2.92%
CCOc1ccc2nc(SCC(=O)Nc3ncccn3)[nH]c2c1 -4.07%
NC(=O)/C(=N\O)c1ccccc1 2.31%
CCN(CC)CCCN1C(=O)C(=O)/C(=C(/O)c2ccc(OC)cc2)C1c1ccco1 (configuration not stated) 1.94%
CCOC(=O)C1=C(C)NC(=O)NC1c1ccc2c(c1)OCO2 (configuration not stated) 5.16%
CC(=O)N(Cc1ccccc1)c1ccc(C(=O)O)cc1 -0.07%
CCOc1ccc(N=C2C(=O)N(CN3CCOCC3)c3ccccc32)cc1 20.3%
CCOC(=O)Cc1nnc(Nc2cccc(O)c2)c2ccccc12 -1.35%
C=CCn1c(=S)[nH]c2ccccc2c1=O 6.62%
N#CCCn1cnc2c(=S)nc[nH]c21 5.6%
CCSc1nnc(NC(NC(=O)c2ccco2)(C(F)(F)F)C(F)(F)F)s1 -2.3%
COC(=O)COc1ccc(Oc2nc(SC)nc(N(C)C)n2)nn1 -1.19%
COCc1[nH]nc2c1C(c1cccc(OC)c1)C(C#N)=C(N)O2 (configuration not stated) 8.14%
COc1cccc2c(=O)c(SC(F)(F)C(F)C(F)(F)F)c(C)[nH]c12 (configuration not stated) 46.7%
CSc1nc(N)nc(SCC(=O)OC(C)C)c1C#N 17%
Cc1cc2c(c(=O)o1)C(Cc1ccccc1)C(C#N)=C(N)O2 (configuration not stated) -0.57%
O=C(NCCCN1CCOCC1)C1(c2ccccc2)CCOCC1 2.07%
C=CCNc1nc(N2CCCCC2)c(C#N)c2c1CN(Cc1ccccc1)CC2 37.1%
COc1cc(-n2c3nc4ccccc4nc3c3c(=O)n(Cc4ccco4)cnc32)cc(OC)c1OC 4.1%
CC(=O)NC1(C(F)(F)F)C(=O)Nc2c1c(=O)n(C)c(=O)n2C (configuration not stated) 0.54%
Cc1cc(SCCC(=O)O)nc2ccccc12 -1.53%

Growth inhibition, active:
COc1cccc(-c2nc(N3CCC(C)CC3)c3ccccc3n2)c1O 53.7%
CCCCCCCCNC(C)C(O)c1ccc(SC(C)C)cc1 (configuration not stated) 92.4%
Cn1c(=O)c2c(nc(NCc3ccc4c(c3)OCO4)n2Cc2ccccc2)n(C)c1=O 67.4%
Cc1ccc(Cn2ncc3c(N4CCN(Cc5ccc(Cl)cc5)CC4)ncnc32)cc1 53.7%
CN1CCCN(C(c2ccccc2)c2ccc(Cl)cc2)CC1 (configuration not stated) 78.7%
COc1cccc(-c2nnc3sc(C4CCCCC4)nn23)c1 73.3%
N#CC1=C(SCC(=O)c2ccc(Cl)cc2)NC2=C(C(=O)CCC2)C1c1ccco1 (configuration not stated) 80%
CC(C)N=c1cc2n(-c3ccc(Cl)cc3)c3ccccc3nc-2cc1Nc1ccc(Cl)cc1 92.5%
Cc1ccccc1N1C(=O)CC(Sc2nnc(-c3ccccc3)o2)C1=O (configuration not stated) 56.6%
CC(=O)/C(C#N)=C1\NC(=O)C(Cc2ccccc2)S1 (configuration not stated) 56%
C[C@@H]1C[C@H](Nc2ccccc2)c2ccccc2N1C(=O)c1cccnc1 53.7%
CC(C)Cc1nc(N2CCN(C(=O)c3ccco3)CC2)c(C#N)c2c1CCC2 57.2%
